Results filed as inconclusive are left out. Activity calls are given as the source filed them. Unless noted, calls follow the shape of the dose curve; as a rule, active = well fitted curve in the direction sought with a large enough effect; inconclusive = small, poorly fitted or top-dose-only effect, or another doubt; inactive = no such curve, though single readings can be large; an effect the other way counts as inactive or inconclusive.
Assays:
[1] = Quantitative high throughput screen for delayed death inhibitors of the malarial parasite plastid, 96 hour incubation (AID 488745); settings: Plasmodium falciparum growth; series mostly up to 28.7 µM;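 also: luciferase-expressing P. falciparum in erythrocytes at 2% hematocrit and 0.1% parasitemia; nearly all actives have a fitted effect of over 70% in size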
How it was run: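 Growth of reporter-bearing P. falciparum in red cells is measured after 96 h with compound, covering two erythrocytic cycles. Luminescence from the integrated luciferase serves as the growth signal.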

[2] = Quantitative high throughput screen for delayed death inhibitors of the malarial parasite plastid, 48 hour incubation (AID 488752); settings: Plasmodium falciparum growth; series mostly up to 28.7 µM; also: nearly all actives have a fitted effect of over 65% in size
How it was run: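 One parasite generation (48 h, 37 C, 5% CO2) of luciferase-reporter P. falciparum in erythrocytes is run with test compound; decreased luminescence indicates inhibited growth.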

[3] = molecular target: M-phase phosphoprotein 8 (Homo sapiens) (UniProt Q99549); assay: qHTS Validation Assay for Inhibitors for MPP8 Chromodomain Interactions with Methylated Histone Tails (AID 488949); settings: AlphaScreen MPP8 binding to H3K9me3 peptide; series mostly up to 114 µM; also: top concentration of the series differs between compounds; nearly all actives have a fitted effect of over 55% in size
Chain of M-phase phosphoprotein 8 (Homo sapiens) (Q99549 whole entry, looked up): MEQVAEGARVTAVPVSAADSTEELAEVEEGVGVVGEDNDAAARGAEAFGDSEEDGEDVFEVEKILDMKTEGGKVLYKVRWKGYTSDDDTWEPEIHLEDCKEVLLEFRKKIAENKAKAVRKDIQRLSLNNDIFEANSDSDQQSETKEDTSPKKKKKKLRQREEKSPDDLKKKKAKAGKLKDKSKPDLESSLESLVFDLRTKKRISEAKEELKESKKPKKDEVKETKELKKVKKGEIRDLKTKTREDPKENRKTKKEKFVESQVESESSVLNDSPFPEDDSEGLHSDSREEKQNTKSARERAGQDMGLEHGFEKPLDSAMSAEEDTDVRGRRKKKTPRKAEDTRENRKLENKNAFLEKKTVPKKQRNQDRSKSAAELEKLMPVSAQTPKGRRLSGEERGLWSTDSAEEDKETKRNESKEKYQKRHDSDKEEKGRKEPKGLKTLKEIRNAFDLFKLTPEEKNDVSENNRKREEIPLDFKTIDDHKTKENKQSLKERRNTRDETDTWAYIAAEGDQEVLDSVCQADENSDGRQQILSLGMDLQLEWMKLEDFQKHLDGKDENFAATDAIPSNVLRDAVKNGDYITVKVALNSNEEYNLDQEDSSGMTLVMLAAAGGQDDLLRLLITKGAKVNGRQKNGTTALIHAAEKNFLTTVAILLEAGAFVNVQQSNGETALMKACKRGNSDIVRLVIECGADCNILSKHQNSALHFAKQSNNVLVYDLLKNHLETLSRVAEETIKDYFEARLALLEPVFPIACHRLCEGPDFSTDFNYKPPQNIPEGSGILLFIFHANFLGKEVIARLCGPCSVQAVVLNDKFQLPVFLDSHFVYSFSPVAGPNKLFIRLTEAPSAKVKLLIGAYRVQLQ
How it was run: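 MPP8 (50 nM) was pre-bound to 50 nM biotinylated H3(1-18)K9me3 peptide in PBS pH 7.4 with 0.01% Tween-20. Compounds were then added for 30 min at room temperature, and complex disruption was read by AlphaScreen with streptavidin donor and nickel-chelate acceptor beads.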

[4] = molecular target: Ubiquitin carboxyl-terminal hydrolase 2 (Homo sapiens) (UniProt O75604); assay: qHTS Validation Assay for Inhibitors of Ubiquitin-specific Protease USP2a Using CHOP2 as the Reporter (AID 463106); settings: USP2a cleavage of CHOP2 reporter, enzymatic; series mostly up to 38.3 µM
Chain of Ubiquitin carboxyl-terminal hydrolase 2 (Homo sapiens) (O75604 whole entry, looked up): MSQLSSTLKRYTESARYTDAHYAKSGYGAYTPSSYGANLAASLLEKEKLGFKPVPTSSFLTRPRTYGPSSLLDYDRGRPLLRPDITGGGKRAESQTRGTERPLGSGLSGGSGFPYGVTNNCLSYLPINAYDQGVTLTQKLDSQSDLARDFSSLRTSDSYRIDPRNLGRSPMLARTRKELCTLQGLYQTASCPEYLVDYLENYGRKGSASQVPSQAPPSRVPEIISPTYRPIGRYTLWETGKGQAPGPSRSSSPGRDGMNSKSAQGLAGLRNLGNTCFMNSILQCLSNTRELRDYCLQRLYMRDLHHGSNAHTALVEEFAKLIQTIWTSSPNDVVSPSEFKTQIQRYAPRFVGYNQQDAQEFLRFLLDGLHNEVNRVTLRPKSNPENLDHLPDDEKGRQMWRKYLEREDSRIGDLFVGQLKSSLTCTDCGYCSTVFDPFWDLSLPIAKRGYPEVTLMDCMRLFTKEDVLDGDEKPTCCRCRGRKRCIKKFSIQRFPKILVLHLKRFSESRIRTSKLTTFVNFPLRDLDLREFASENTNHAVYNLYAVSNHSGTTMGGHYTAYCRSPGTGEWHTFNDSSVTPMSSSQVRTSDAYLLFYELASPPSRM
How it was run: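 USP2 core (10 nM final) was preincubated with compound 30 min at RT in pH 8.0 Tris/CaCl2/beta-ME/CHAPS buffer. Ub-CHOP2 and reporter substrate (25 nM final each) were then added, with fluorescence (Ex 485/Em 531) read after 60 min. Data were normalized to NEM full inhibition and fitted to concentration-response curves.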

[5] = molecular target: DNA polymerase III PolC-type (Bacillus subtilis (strain 168)) (UniProt P13267); assay: qHTS Validation Assay for the Inhibitors of DNA Replication in Gram-Positive Bacteria (AID 485295); settings: Gram-positive bacterial DNA replication assay; series mostly up to 57.1 µM;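 also: PicoGreen fluorescence of double-stranded DNA made on primed circular M13 template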
Chain of DNA polymerase III PolC-type (Bacillus subtilis (strain 168)) (P13267 whole entry, looked up): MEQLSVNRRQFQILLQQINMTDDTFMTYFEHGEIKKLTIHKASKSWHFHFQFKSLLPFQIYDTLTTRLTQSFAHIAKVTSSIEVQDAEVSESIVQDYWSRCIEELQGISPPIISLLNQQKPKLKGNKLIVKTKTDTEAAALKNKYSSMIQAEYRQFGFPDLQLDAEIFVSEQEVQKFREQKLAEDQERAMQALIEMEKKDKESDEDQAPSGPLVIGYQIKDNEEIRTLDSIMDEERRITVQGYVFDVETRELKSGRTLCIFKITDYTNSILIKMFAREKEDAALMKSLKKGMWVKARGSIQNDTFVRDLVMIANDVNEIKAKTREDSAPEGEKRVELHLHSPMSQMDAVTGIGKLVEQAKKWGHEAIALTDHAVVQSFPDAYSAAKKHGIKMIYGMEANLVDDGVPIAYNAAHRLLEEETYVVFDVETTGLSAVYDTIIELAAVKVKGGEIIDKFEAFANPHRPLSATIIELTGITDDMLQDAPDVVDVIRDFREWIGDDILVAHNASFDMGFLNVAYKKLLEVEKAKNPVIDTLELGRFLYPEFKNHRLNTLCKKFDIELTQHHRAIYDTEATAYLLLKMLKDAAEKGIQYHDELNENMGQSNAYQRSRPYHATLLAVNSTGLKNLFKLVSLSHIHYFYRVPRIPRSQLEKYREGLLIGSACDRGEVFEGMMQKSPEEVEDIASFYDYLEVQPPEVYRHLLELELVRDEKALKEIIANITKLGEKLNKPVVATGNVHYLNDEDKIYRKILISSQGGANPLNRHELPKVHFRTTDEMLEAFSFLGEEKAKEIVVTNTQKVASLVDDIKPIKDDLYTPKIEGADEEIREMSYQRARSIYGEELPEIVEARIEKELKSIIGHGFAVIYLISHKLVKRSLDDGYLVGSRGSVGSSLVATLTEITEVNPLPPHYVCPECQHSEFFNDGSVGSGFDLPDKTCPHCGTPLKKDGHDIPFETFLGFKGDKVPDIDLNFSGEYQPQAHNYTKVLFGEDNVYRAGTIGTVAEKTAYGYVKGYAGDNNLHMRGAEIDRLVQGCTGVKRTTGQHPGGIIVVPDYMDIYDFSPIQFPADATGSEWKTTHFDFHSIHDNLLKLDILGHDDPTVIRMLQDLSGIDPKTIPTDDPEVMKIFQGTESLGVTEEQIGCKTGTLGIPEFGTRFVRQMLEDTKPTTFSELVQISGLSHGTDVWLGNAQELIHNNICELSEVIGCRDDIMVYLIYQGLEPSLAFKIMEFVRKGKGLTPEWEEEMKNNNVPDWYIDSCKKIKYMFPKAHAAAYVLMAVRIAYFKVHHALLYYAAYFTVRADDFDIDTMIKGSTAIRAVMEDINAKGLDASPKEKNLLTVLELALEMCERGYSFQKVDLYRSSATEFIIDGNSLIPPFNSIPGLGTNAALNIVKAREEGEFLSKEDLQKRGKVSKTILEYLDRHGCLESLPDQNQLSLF
How it was run: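 Reconstituted B. subtilis Pol III holoenzyme (PolC, beta clamp, SSB, primase) preincubated with compound, then M13Gori single-stranded circular template with dNTPs/NTPs added; room temperature reaction. Stopped with EDTA/PicoGreen; dsDNA fluorescence read, EDTA as full-inhibition control.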

[6] = molecular target: Tumor susceptibility gene 101 protein (Homo sapiens) (UniProt Q99816); assay: qHTS Validation Assay for Iinhibitors of HIV-1 Budding by Blocking the Interaction of PTAP/TSG101 (AID 485342; calls by dose curve); settings: TSG101-PTAP binding, fluorescence polarization, 4-point titration; series mostly up to 115 µM
Chain of Tumor susceptibility gene 101 protein (Homo sapiens) (Q99816 whole entry, looked up, the tested form may be a part): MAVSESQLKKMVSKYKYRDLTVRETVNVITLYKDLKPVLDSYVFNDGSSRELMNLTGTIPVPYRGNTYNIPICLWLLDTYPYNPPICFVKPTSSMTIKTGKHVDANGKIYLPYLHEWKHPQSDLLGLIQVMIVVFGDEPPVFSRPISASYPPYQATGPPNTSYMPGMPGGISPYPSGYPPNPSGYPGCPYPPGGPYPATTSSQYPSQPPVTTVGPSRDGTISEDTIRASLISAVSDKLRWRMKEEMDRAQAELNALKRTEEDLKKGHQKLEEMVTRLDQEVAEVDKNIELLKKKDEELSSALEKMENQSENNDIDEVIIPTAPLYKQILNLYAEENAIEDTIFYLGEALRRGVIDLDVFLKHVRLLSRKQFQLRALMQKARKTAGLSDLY
How it was run: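 Tsg101 binding domain (10 uM) with FITC-labeled PTAP peptide (50 nM) in HEPES pH 7.5 buffer, 20 min at r.t. with compounds. Binding measured by fluorescence polarization.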

[7] = qHTS Validation Assay to Find Inhibitors of Chronic Active B-Cell Receptor Signaling (AID 485345; active = well fitted curve in the direction sought with a large enough effect in the main read-out, with a control signal flat, not every such curve was filed as active); settings: ABC-DLBCL cells, chronic BCR signaling reporter, CBG luciferase; series mostly up to 46.1 µM
How it was run: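 TMD8 ABC-DLBCL cells stably carrying doxycycline-inducible IkappaBalpha–green luciferase fusion plus unfused red luciferase; compounds 46 uM to 3 nM, 4 h at 37C with doxycycline. Corrected green/red luminescence ratio normalized to 10 uM MG-132 and basal cell wells; curves fitted.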

[8] = molecular target: Beta-2 adrenergic receptor (Homo sapiens) (UniProt P07550); assay: qHTS validation assay of beta-arrestin-biased ligands of beta2-adrenergic receptor (AID 485366); settings: cell-based beta-arrestin recruitment to ADRB2, qHTS; series mostly up to 46.1 µM
Chain of Beta-2 adrenergic receptor (Homo sapiens) (P07550 whole entry, looked up): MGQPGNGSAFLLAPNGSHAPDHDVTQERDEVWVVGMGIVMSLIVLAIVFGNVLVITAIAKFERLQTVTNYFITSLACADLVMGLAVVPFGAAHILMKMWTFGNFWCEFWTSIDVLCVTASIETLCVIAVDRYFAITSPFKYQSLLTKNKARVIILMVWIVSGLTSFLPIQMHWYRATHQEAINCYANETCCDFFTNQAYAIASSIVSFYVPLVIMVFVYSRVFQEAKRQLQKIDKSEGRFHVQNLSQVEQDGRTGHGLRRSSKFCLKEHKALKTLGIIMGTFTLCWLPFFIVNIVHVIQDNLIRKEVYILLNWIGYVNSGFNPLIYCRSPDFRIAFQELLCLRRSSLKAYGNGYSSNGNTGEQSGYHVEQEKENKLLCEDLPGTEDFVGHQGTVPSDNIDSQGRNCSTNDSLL
How it was run: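 Arrestin-recruitment (Tango) reporter: ligand-bound beta2-AR recruits beta-arrestin, releasing tTA, which upregulates luciferase. Titrations of up to 46 microM incubated 18 hr at 37 degrees C before luminescent readout.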

[9] = molecular target: Thioredoxin reductase 1, cytoplasmic (Rattus norvegicus) (UniProt O89049); assay: qHTS Assay for Substrates of Mammalian Selenoprotein Thioredoxin Reductase 1 (TrxR1) (AID 488772); settings: purified TrxR1, NADPH consumption substrate assay; series mostly up to 57.1 µM;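 also: NADPH fluorescence in the first read after selenite addition and not the 8 min delta; a drop in NADPH fluorescence below the no-compound background marks a TrxR1 substrate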
Chain of Thioredoxin reductase 1, cytoplasmic (Rattus norvegicus) (O89049 whole entry, looked up): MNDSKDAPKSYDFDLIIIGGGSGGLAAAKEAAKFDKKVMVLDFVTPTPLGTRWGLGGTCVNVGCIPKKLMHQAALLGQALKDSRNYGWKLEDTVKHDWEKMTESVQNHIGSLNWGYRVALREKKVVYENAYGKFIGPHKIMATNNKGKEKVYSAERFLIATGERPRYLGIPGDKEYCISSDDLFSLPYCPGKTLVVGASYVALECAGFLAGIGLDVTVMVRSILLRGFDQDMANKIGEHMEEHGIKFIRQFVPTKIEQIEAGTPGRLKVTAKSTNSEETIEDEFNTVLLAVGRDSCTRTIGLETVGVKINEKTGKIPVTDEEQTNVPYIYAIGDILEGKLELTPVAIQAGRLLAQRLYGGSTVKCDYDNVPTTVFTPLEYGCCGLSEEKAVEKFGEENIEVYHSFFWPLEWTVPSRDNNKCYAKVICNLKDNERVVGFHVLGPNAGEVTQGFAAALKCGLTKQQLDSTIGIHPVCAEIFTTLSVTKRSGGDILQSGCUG
How it was run: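 Quantitative HTS in Tris-HCl buffer at pH 7.5 with EDTA and Tween-20, using rat TrxR1, 400 uM NADPH and 400 uM selenite (final). A fall in initial NADPH fluorescence relative to background marked substrate behaviour.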

[10] = molecular target: Flap endonuclease 1 (Homo sapiens) (UniProt P39748); assay: qHTS Validation Assay for the Inhibitors of Human Flap endonuclease 1 (FEN1) (AID 488816); settings: FEN1 nuclease activity, fluorogenic DNA substrate; series mostly up to 57.1 µM
Chain of Flap endonuclease 1 (Homo sapiens) (P39748 whole entry, looked up): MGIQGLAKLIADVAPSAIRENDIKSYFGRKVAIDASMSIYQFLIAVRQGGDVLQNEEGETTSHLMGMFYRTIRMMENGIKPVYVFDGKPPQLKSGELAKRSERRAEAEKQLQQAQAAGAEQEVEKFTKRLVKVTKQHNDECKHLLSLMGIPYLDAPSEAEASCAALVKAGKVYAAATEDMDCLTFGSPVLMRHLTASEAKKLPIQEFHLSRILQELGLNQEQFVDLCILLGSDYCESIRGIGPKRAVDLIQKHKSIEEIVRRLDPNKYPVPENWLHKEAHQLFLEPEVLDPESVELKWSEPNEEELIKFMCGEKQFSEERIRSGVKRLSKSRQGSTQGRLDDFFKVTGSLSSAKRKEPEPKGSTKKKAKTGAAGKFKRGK
How it was run: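 Human FEN1 (10 nM) preincubated 15 min at room temperature with compounds, then flap DNA substrate added at 50 nM final. Fluorescence read at 0 and 15 min; concentration-response fitted with four-parameter Hill equation.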

Measured: outcome

Cc1cc(C)c(NC(=O)C[C@H](CC(=O)O)c2cccc3ccccc23)c(C(=O)N2CCC3(CCCC3)CC2)c1
inactive: [1] | [2] | [3]

Oc1ccc(/C=C/c2cc(O)cc(O)c2)cc1
not listed: [1] | [2]
inactive: all other assays above

C[C@@](Cc1ccc(O)c(O)c1)(NN)C(=O)O
inactive: [3]

O=C(NCCNCC(O)COc1ccc(O)cc1)N1CCOCC1 (configuration not stated)
inactive: [1] | [2] | [3]

O=c1[nH]c(=O)n([C@H]2C[C@H](O)[C@@H](CO)O2)cc1/C=C/Br
inactive: [2] | [3]

From PubChem BioAssay (NCATS)
